We go through 62 compounds from the antibiotic and cytotoxicity screens of Wong et al. (2023).

About 3,300 (8.5%) of roughly 39,000 compounds were called active. The full list was thinned out, with actives kept by preference.

The test has as its system HepG2. Kind of test: cytotoxicity call (relative viability < 0.9). As to conditions: 10 µM.
Take `C[C@@H]1CCCCO[C@@H](CN(C)C(=O)c2ccncc2)[C@H](C)CN([C@H](C)CO)C(=O)c2cc(NS(=O)(=O)c3ccc(Cl)cc3)ccc2O1`: the cytotoxicity call is “inactive”.
In the case of `C[C@H]1O[C@@H](OC(=O)[C@]23CCC(C)(C)C[C@H]2C2=CC[C@H]4[C@@]5(C)CC[C@H](O[C@@H]6O[C@H](C(=O)O)[C@@H](O)[C@H](O[C@@H]7OC[C@@H](O)[C@H](O)[C@H]7O)[C@H]6O[C@@H]6O[C@H](CO)[C@H](O)[C@H](O)[C@H]6O)[C@@](C)(C=O)[C@@H]5CC[C@@]4(C)[C@]2(C)C[C@H]3O)[C@H](O[C@H]2O[C@@H](CO)[C@@H](O)[C@@H](O)[C@@H]2O)[C@@H](O)[C@H]1O[C@@H]1O[C@H](C)[C@@H](O[C@H]2OC[C@@H](O)[C@@H](O)[C@@H]2O)[C@H](O)[C@@H]1O` it was “inactive”.
In the case of `C[C@H](CO)N1C[C@H](C)[C@@H](CN(C)C(=O)Nc2ccc3c(c2)OCO3)OCc2ccccc2-c2c(n(C)c3ccccc23)C1=O` it was “inactive”; in that of `O=C(N/N=C/c1ccc(B(O)O)cc1)c1ccccc1O`, “inactive”; in that of `COc1ccc(NC(=O)Nc2cccc3c2O[C@@H](CN(C)C(=O)Nc2cccc4ccccc24)[C@H](C)CN([C@H](C)CO)C3=O)cc1`, “inactive”.
Regarding `C[C@@H]1CCCCO[C@H](CN(C)S(=O)(=O)c2ccc(Cl)cc2)[C@@H](C)CN([C@H](C)CO)C(=O)c2cc(NC(=O)NC3CCCCC3)ccc2O1`, the cytotoxicity call was “inactive”.
For `COc1ccc(C(=O)CCC(=O)O)c2ccccc12`, the cytotoxicity call was “active”.
For `O=C(C[C@H]1CC=CC[C@H](NC(=O)OCC2c3ccccc3-c3ccccc32)C(=O)OCCNC1=O)NCCO`, the cytotoxicity call was “inactive”.
For the compound `NC(=O)NCC#Cc1ccc2c(c1)[C@]1(C(=O)N2)[C@H](C(=O)N2CCCCCCC2)[C@H]2C(=O)O[C@H](c3ccccc3)[C@H](c3ccccc3)N2[C@@H]1c1ccccc1OCCO`, the cytotoxicity call was “inactive”.
As to `CC(C)c1c(O)ccc2c1CCC1C(C)(C)CCCC21C` (configuration not stated), the cytotoxicity call is “inactive”.
In the case of `C[C@@H]1CN([C@H](C)CO)C(=O)c2cc(NS(=O)(=O)c3cn(C)cn3)ccc2O[C@@H]1CN(C)C(=O)Nc1ccc(F)cc1` it was “inactive”.
In the case of `COc1ccc(C(=O)Nc2ccc3c(c2)C(=O)N(C)[C@H]2CC[C@H](CC(=O)NCC4CC4)O[C@H]2CO3)cc1` it was “inactive”; in that of `Cc1ccc(S(=O)(=O)Nc2ccc3c(c2)C(=O)N([C@H](C)CO)C[C@@H](C)[C@H](CN(C)Cc2ccc(C(F)(F)F)cc2)O3)cc1`, “active”.
Regarding `C[C@@H]1CCCCO[C@@H](CN(C)Cc2ccc(C(F)(F)F)cc2)[C@@H](C)CN([C@@H](C)CO)C(=O)c2cc(NS(=O)(=O)c3ccc(Cl)cc3)ccc2O1`, the cytotoxicity call was “inactive”.
In the case of `C[C@H](CO)N1C[C@H](C)[C@@H](CN(C)C(=O)c2ccccc2)OCCCC[C@H](C)Oc2ccc(NS(=O)(=O)c3cccs3)cc2C1=O` it was “inactive”; in that of `COCC(=O)N1CC[C@@H]2N(S(C)(=O)=O)CC[C@@]2(C(=O)N2CCOCC2)CC1`, “inactive”; in that of `NNC(=O)c1cccc([N+](=O)[O-])c1`, “inactive”.
On to `C[C@H](CO)N1C[C@H](C)[C@H](CN(C)Cc2ccc(C(F)(F)F)cc2)OCCCC[C@H](C)Oc2ccc(NC(=O)c3ccccc3)cc2C1=O`, for which the cytotoxicity call was “inactive”.
As for `CN1CCN(C(=O)C[C@H]2CC[C@H]3[C@@H](COC[C@@H](O)CN3C(=O)C3CC3)O2)CC1`, the cytotoxicity call is “inactive”.
The value for `C[C@@H]1CN([C@@H](C)CO)C(=O)c2cc(NC(=O)c3ccccc3)ccc2O[C@@H](C)CCCCO[C@H]1CN(C)Cc1ccncc1` was “inactive”; that for `C[C@@H]1CN([C@@H](C)CO)C(=O)c2c(c3ccccc3n2C)-c2ccccc2CO[C@@H]1CN(C)C(=O)NC1CCCCC1` was “inactive”.
The value for `C[C@H](CO)N1C[C@H](C)[C@H](CN(C)S(=O)(=O)c2ccc(Cl)cc2)Oc2c(NC(=O)c3cnccn3)cccc2C1=O` was “inactive”.
In the case of `COc1ccc(CN(C)C[C@H]2OCCCC[C@@H](C)Oc3ccc(NC(=O)CCC(F)(F)F)cc3C(=O)N([C@H](C)CO)C[C@H]2C)cc1` it was “inactive”.
With `C[C@@H]1CCCCO[C@H](CN(C)C)[C@H](C)CN([C@H](C)CO)C(=O)c2cc(NC(=O)Nc3cccc4ccccc34)ccc2O1`, the cytotoxicity call was “inactive”.
The value for `C[C@@H]1CCCCO[C@@H](CN(C)Cc2ccc(C(=O)O)cc2)[C@H](C)CN([C@H](C)CO)C(=O)c2cc(NS(=O)(=O)c3ccccc3)ccc2O1` was “inactive”; that for `C[C@@H]1CN([C@@H](C)CO)S(=O)(=O)c2ccc(C#Cc3ccccc3F)cc2O[C@@H]1CN(C)C(=O)Cc1cccnc1` was “active”; that for `Cc1ccc(S(=O)(=O)Nc2ccc3c(c2)C(=O)N([C@@H](C)CO)C[C@H](C)[C@@H](CN(C)C(=O)Nc2ccc(C(F)(F)F)cc2)OCCCC[C@H](C)O3)cc1` was “active”.
In the case of `Cc1ccc(S[C@]2(C(=O)NC3CC3)CC(=O)N(Cc3ccccc3C(F)(F)F)[C@@H]2c2ccc(CO)cc2)cc1`, the cytotoxicity call was “inactive”.
In the case of `CC(C)NC(=O)Nc1ccc2c(c1)CC(=O)N([C@@H](C)CO)C[C@@H](C)[C@@H](CN(C)Cc1ccc(-c3ccccc3)cc1)O2` it was “inactive”; in that of `C[C@H](CO)N1C[C@H](C)[C@H](CN(C)S(=O)(=O)c2cn(C)cn2)Oc2ccc(NC(=O)Cc3cn(C)c4ccccc34)cc2CC1=O`, “inactive”.
Consider `C[C@H](CO)N1C[C@H](C)[C@H](CN(C)S(C)(=O)=O)Oc2ncc(C#Cc3cccnc3)cc2C1=O`, for which the cytotoxicity call was “inactive”.
Turning to `COc1ccc(S(=O)(=O)N(C)C[C@H]2Oc3ccc(NS(=O)(=O)c4cccs4)cc3C(=O)N([C@H](C)CO)C[C@@H]2C)cc1`, the cytotoxicity call is “inactive”.
`O=C(C[C@@H]1CC[C@@H]2[C@H](COC[C@@H](O)CN2C(=O)c2ccc(F)cc2)O1)NCCCN1CCOCC1`: the cytotoxicity call was “inactive”.
The value for `O=C(C[C@H]1CC[C@H]2[C@@H](COC[C@@H](O)CN2C(=O)Nc2ccc(Cl)cc2)O1)NCCc1ccncc1` was “active”.
Consider `C[C@@H]1CN([C@H](C)CO)C(=O)c2cccc(NC(=O)c3cnccn3)c2O[C@@H]1CN(C)S(=O)(=O)c1ccccc1`, for which the cytotoxicity call is “inactive”.
For the compound `COCC#Cc1cnc2c(c1)C(=O)N([C@H](C)CO)C[C@H](C)[C@H](CN(C)C(=O)c1cnccn1)O2`, the cytotoxicity call is “active”.
On to `C[C@@H]1CCCCO[C@H](CN(C)S(=O)(=O)c2ccc(Cl)cc2)[C@@H](C)CN([C@@H](C)CO)C(=O)c2cc(NS(=O)(=O)c3ccc(F)cc3)ccc2O1`, for which the cytotoxicity call was “inactive”.
For the compound `N=C(NO)NCC[C@H](N)C(=O)O`, the cytotoxicity call is “inactive”.
Turning to `C[C@@H]1CCCCO[C@H](CN(C)Cc2ccncc2)[C@@H](C)CN([C@H](C)CO)C(=O)c2cc(NC(=O)Nc3ccc(C(F)(F)F)cc3)ccc2O1`, the cytotoxicity call is “inactive”.
As to `C[C@@H]1CN([C@@H](C)CO)C(=O)c2cc(N(C)C)ccc2O[C@@H](C)CCCCO[C@H]1CN(C)C(=O)Nc1cccc2ccccc12`, the cytotoxicity call was “inactive”.
The value for `COc1cc(C2c3cc4c(cc3C(OC3OC5COC(C)OC5C(O)C3O)C3COC(=O)C23)OCO4)cc(OC)c1O` (configuration not stated) was “inactive”.
In the case of `C[C@H](CO)N1C[C@H](C)[C@@H](CN(C)C(=O)Nc2ccc3c(c2)OCO3)Oc2ncc(-c3ccncc3)cc2C1=O` it was “inactive”; in that of `C[C@@H]1CN([C@@H](C)CO)C(=O)c2ccccc2-c2ccccc2CO[C@@H]1CN(C)Cc1ccc(-c2ccccc2)cc1`, “inactive”; in that of `COc1ccc(CN(C)C[C@@H]2Oc3c(NC(=O)Nc4cccc5ccccc45)cccc3C(=O)N([C@@H](C)CO)C[C@@H]2C)cc1`, “inactive”.
Regarding `Cc1ccc(S(=O)(=O)Nc2ccc3c(c2)C(=O)N([C@@H](C)CO)C[C@@H](C)[C@H](CN(C)Cc2ccc4c(c2)OCO4)OCCCC[C@H](C)O3)cc1`, the cytotoxicity call is “inactive”.
The value for `C[C@@H]1CN([C@H](C)CO)C(=O)c2cc(NS(=O)(=O)c3ccc(Cl)cc3)ccc2O[C@@H](C)CCCCO[C@H]1CN(C)Cc1ccc(Cl)c(Cl)c1` was “active”.
As to `C[C@@H]1O[C@@H](OC[C@H]2O[C@@H](OCCc3ccccc3)[C@H](O)[C@@H](O)[C@@H]2O)[C@H](O)[C@H](O)[C@H]1O`, the cytotoxicity call is “inactive”.
In the case of `C[C@@H]1CN([C@@H](C)CO)C(=O)Cc2cc(NC(=O)Cn3cnnn3)ccc2O[C@H]1CN(C)C(=O)NC1CCCCC1` it was “inactive”; in that of `COc1ccc(CN(C)C[C@@H]2OCCCC[C@@H](C)Oc3ccc(NC(=O)Nc4cccc5ccccc45)cc3C(=O)N([C@@H](C)CO)C[C@@H]2C)cc1`, “inactive”.
The value for `COc1ccc(C2=N[C@@H](c3ccc(Cl)cc3)[C@@H](c3ccc(Cl)cc3)N2C(=O)N2CCNC(=O)C2)c(OC(C)C)c1` was “active”; that for `C[C@@H]1CCCCO[C@@H](CN(C)C(=O)NC2CCCCC2)[C@H](C)CN([C@@H](C)CO)C(=O)c2cc(NC(=O)CCCCCC(=O)Nc3ccccc3N)ccc2O1` was “inactive”.
In the case of `COc1ccc([Si](C)(C)[C@H]2[C@H](CCn3cc(CCO)nn3)O[C@@]3(C(=O)N(Cc4cccc(N5C(=O)c6cccc7cccc5c67)c4)c4ccccc43)[C@@H]2C)cc1` it was “inactive”.
For `C[C@@H]1CN([C@H](C)CO)C(=O)c2cc(NC(=O)Nc3ccc(F)cc3)ccc2O[C@@H](C)CCCCO[C@H]1CN(C)C(=O)Nc1ccccc1`, the cytotoxicity call is “inactive”.
For the compound `C=CC[C@@H](CC(=O)N[C@@H](CO)Cc1ccccc1)C(=O)N1CCC[C@@H]1COC(=O)[C@@H](CC=C)NC(=O)OCC1c2ccccc2-c2ccccc21`, the cytotoxicity call is “inactive”.
In the case of `C[C@@H]1CN([C@H](C)CO)C(=O)c2cc(NS(=O)(=O)c3ccc(F)cc3)ccc2O[C@@H](C)CCCCO[C@@H]1CN(C)C(=O)Cc1ccccc1` it was “inactive”; in that of `C=CCNC(=O)[C@H]1[C@@H]2C(=O)O[C@@H](c3ccccc3)[C@@H](c3ccccc3)N2[C@@H](c2ccccc2OCCO)[C@]12C(=O)N(C(=O)OCCOC)c1ccc(C#CC3(O)CCCCCC3)cc12`, “active”; in that of `Cc1noc(C)c1NC(=O)Nc1ccc2c(c1)C(=O)N([C@H](C)CO)C[C@H](C)[C@@H](CN(C)S(=O)(=O)c1ccc(Cl)cc1)OCCCC[C@H](C)O2`, “inactive”.
`CC(O)(P(=O)(O)O)P(=O)(O)O`: the cytotoxicity call was “inactive”.
`COc1ccc(S(=O)(=O)Nc2cccc3c2O[C@H](CN(C)C(=O)Nc2cccc4ccccc24)[C@@H](C)CN([C@@H](C)CO)C3=O)cc1`: the cytotoxicity call was “inactive”.
In the case of `CC(NCCC(c1ccccc1)c1ccccc1)c1ccccc1.Cl` (configuration not stated) it was “active”; in that of `COc1ccc(NC(=O)Nc2ccc3c(c2)C(=O)N([C@@H](C)CO)C[C@@H](C)[C@H](CN(C)S(=O)(=O)c2c(C)noc2C)OCCCC[C@@H](C)O3)cc1`, “inactive”.
On to `C[C@H]1CN([C@@H](C)CO)S(=O)(=O)c2ccc(C#CC3CCCC3)cc2O[C@@H]1CN(C)C(=O)Cc1ccncc1`, for which the cytotoxicity call was “inactive”.
